For 2 compounds, Potency and outcome results are on record in PubChem BioAssay (NCATS).

Results filed as inconclusive are left out. The source made the active and inactive calls. Calls come from the whole dose curve; as a rule, active = well fitted curve in the direction sought with a large enough effect; inconclusive = small, poorly fitted or top-dose-only effect, or another doubt; inactive = no such curve, though single readings can be large; an effect the other way counts as inactive or inconclusive.

Test [1] in a line: qHTS of pediatric cancer cell lines to identify multiple opportunities for drug repurposing: Primary screen for A673 cells (AID 1347092). Note: nearly all actives have a fitted effect of over 45% in size. Note: potency is the fitted concentration of half-maximal effect. The method, boiled down:
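48 h compound exposure, A673, 500-1,000 cells/well, 37 degrees C/5% CO2. MIPE: 11-point, 0.78 nM-46 µM; NPC: 8-point, 0.59 nM-46 µM (final). Readout CellTiter-Glo luminescence after 15 min RT.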
For orientation: qHTS replaces the single test concentration by a dilution series.

Test [2] can be described thus: qHTS of pediatric cancer cell lines to identify multiple opportunities for drug repurposing: Primary screen for SK-N-MC cells (AID 1347093). Note: potency is the fitted concentration of half-maximal effect. An excerpt: (§1) Drug repurposing or repositioning has been offered as a strategy for drug development in oncology programs. This approach has special potential for childhood cancers and other rare or orphan diseases, where the expected return on new drug development has been a disincentive to pharmaceuticals.
(§2) In this project we exploit the poly-pharmacology of drugs to discover new indications via phenotypic screening of a panel of 19 well-characterized cell lines derived from solid tumors seen in children and adolescents. The goal is to identify approved drugs with previously unrecognized anticancer properties that has the potential to reveal new mechanisms and biological processes involved in carcinogenesis or drug resistance. We employed a titration-based paradigm (quantitative high-throughput screening or qHTS), where all compounds were tested at multiple concentrations for their effect on cell viability. […] We screened the NIH Chemical Genomics Center (NCGC) Pharmaceutical Collection (NPC) and Mechanism Interrogation Plate (MIPE) small molecule collections of approved and investigational compounds against these cell lines; and measured metabolically active cells after 48 hours of compound treatment as a proxy for cell viability. […]
(§3) [1] Shen, M et al. Quantitative high-throughput phenotypic screening of pediatric cancer cell lines identifies multiple opportunities for drug repurposing. […]

Test [3] is described as follows: qHTS of pediatric cancer cell lines to identify multiple opportunities for drug repurposing: Primary screen for BT-37 cells (AID 1347094). Note: potency is the fitted concentration of half-maximal effect. An excerpt:
Drug repurposing or repositioning has been offered as a strategy for drug development in oncology programs. This approach has special potential for childhood cancers and other rare or orphan diseases, where the expected return on new drug development has been a disincentive to pharmaceuticals. […] In this project we exploit the poly-pharmacology of drugs to discover new indications via phenotypic screening of a panel of 19 well-characterized cell lines derived from solid tumors seen in children and adolescents. […] We employed a titration-based paradigm (quantitative high-throughput screening or qHTS), where all compounds were tested at multiple concentrations for their effect on cell viability. […] We screened the NIH Chemical Genomics Center (NCGC) Pharmaceutical Collection (NPC) and Mechanism Interrogation Plate (MIPE) small molecule collections of approved and investigational compounds against these cell lines; and measured metabolically active cells after 48 hours of compound treatment as a proxy for cell viability. […] Assay Submitter: Nathalia J. Martinez, National Center for Advancing Translational Sciences, National Institutes of Health, Rockville, MD, USA; email: natalia.martinez@nih.gov Shen, M et al. Quantitative high-throughput phenotypic screening of pediatric cancer cell lines identifies multiple opportunities for drug repurposing. […]

The nature of test [4]: qHTS of pediatric cancer cell lines to identify multiple opportunities for drug repurposing: Primary screen for U-2 OS cells (AID 1347096). Note: nearly all actives have a fitted effect of over 50% in size. Note: potency is the fitted concentration of half-maximal effect. The essentials:
(§4)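 Cells (500-1,000/well) rested 5 h, then received compounds for 48 h; metabolically active cells were measured by CellTiter-Glo luminescence. Final concentrations spanned up to 46 µM (MIPE, 11-point) or 0.59 nM-46 µM (NPC, 8-point) in primary screens, 11-point in follow-ups.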

The nature of test [5]: qHTS of pediatric cancer cell lines to identify multiple opportunities for drug repurposing: Primary screen for Saos-2 cells (AID 1347097). Note: potency is the fitted concentration of half-maximal effect; nearly all actives have a fitted effect of over 40% in size. The settings on record: Saos-2 viability, CellTiter-Glo ATP luminescence, 48 h. The method, boiled down: (§5)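 Viability was measured as metabolically active cells after 48 hours of treatment, read by CellTiter-Glo luminescence. Compounds were tested at multiple final concentrations, giving concentration-response curves.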

The nature of test [6]: qHTS of pediatric cancer cell lines to identify multiple opportunities for drug repurposing: Primary screen for SK-N-SH cells (AID 1347098). Note: nearly all actives have a fitted effect of over 65% in size. Note: potency is the fitted concentration of half-maximal effect.
Source text: as §1, §2, §3

Test [7] is described as follows: qHTS of pediatric cancer cell lines to identify multiple opportunities for drug repurposing: Primary screen for NB1643 cells (AID 1347099). Note: nearly all actives have a fitted effect of over 50% in size. Note: potency is the fitted concentration of half-maximal effect. The method, boiled down: as §5
A short description of test [8]: qHTS of pediatric cancer cell lines to identify multiple opportunities for drug repurposing: Primary screen for SJ-GBM2 cells (AID 1347091). The method, boiled down: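 Cell viability, CellTiter-Glo luminescence; 500-1,000 cells/well, 8- or 11-point titration, 48 h compound exposure at 37 degrees C, 5% CO2. Controls: DMSO neutral, bortezomib 2.3 µM final as positive.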

Test [9] in a line: qHTS of pediatric cancer cell lines to identify multiple opportunities for drug repurposing: Primary screen for NB-EBc1 cells (AID 1347095). The method, boiled down: as §5
The nature of test [10]: qHTS of pediatric cancer cell lines to identify multiple opportunities for drug repurposing: Primary screen for LAN-5 cells (AID 1347100). The essentials:
as §4

`C[CH2][Hg][S]c1ccccc1C(=O)O`: the Potency in [1] is 841 nM (active); in [2], 668 nM (active); in [3] it was 12300 nM (active); in test [4] it was 6680 nM (active); in test [5], 841 nM (active); in test [6] it was 3070 nM (active). Also, the Potency in test [7] is 2370 nM (active).
As to `CCCSP(=O)(OCC)SCCC`, the compound was classed as inactive in [8], in test [9] and in test [10]. The Potency entry in test [1], in test [2], in test [3], in test [4], in test [6] and in test [7] was “inactive” each time.
